Bioassay records (PubChem BioAssay)
Sampled rows, rich in hits. Any-hit rate of the full collection: about 1.2%.
NSD2 HMT inh = blocks human histone methyltransferase NSD2. O96028. NSD2 peptide methylation, AlphaScreen, 120 min. AID 743445. actives 0.54% (n = 310,000). inhibition, % at 12.5 µM; in the data active = inhibition above about 50%
PglD DTNB = inhibitors of Campylobacter jejuni PglD acetyltransferase; inhibition, % at 12.5 µM; purified PglD enzyme, DTNB colorimetric CoA detection; actives 0.098% (n = 360,000); in the data active = inhibition above about 16%, passing the limit was not always enough
miR122 inh = inhibitors of miR-122 in Huh7 cells. AID 602342. activation (reporter increase), % at 12.5 µM. actives 0.3% (n = 340,000). Huh7 miR-122 Renilla luciferase sensor, 48 h; neutral wells = 0, positive control = 100;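 active = mean replicate activation score at least 90 and every replicate individually at or above 90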;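 also: higher luciferase means less miR-122 activity so hits act as miR-122 inhibitors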
Statin myotox sup = protects C2C12 myotubes from simvastatin toxicity; ATP luminescence, 48 h; scaled: DMSO 0, geranylgeraniol control 100; rescue of ATP level, % at 7.49 µM; actives 0.78% (n = 330,000);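 active = mean ATP rescue above about 67%, or every replicate alone reaching that limit, limit read from the data, passing the limit was not always enough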;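 also: myotubes were challenged with 10 µM simvastatin during compound exposure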
Numbers stand for hits; – = inactive; · = no result shown; [ ] = dose if it differs, or a comment.

SMILES	NSD2 HMT inh	PglD DTNB	miR122 inh	Statin myotox sup
O=C(Nc1ccc2c(c1)OCCO2)c1ccccc1Cl	–	–	–	–
Cc1ccc(S(=O)(=O)Nc2ccc3c(c2)C(=O)N([C@@H](C)CO)C[C@H](C)[C@@H](CN(C)C(=O)c2ccccc2)OCCCC[C@@H](C)O3)cc1	·	–	–	·
Cc1cc(C(=O)N2CCN(C/C=C/c3ccccc3)CC2)no1	–	–	–	–
CCC(=O)N(C)C[C@H]1Oc2cc(C#CC3(O)CCCC3)ccc2S(=O)(=O)N([C@@H](C)CO)C[C@H]1C	·	–	–	–
O=C(Nc1ccccc1)OCCCc1ccccc1	–	–	–	–
O=c1[nH]c(Nc2ccc(F)cc2)cc2ccccc12	97	32	–	–
COc1ccc(C(=O)N2CCN(C(=O)c3ccco3)CC2)cc1OC	–	–	·	–
CC(=O)N(C)c1ccc(OCC(O)COc2ccc(N(C)C(C)=O)cc2)cc1	–	–	–	125.3
Cc1ccc(NC(=O)C2CCN(S(=O)(=O)c3cnc[nH]3)CC2)cc1C	–	–	–	·
CCCOc1ccc(C(O)(CCN2CCCCC2)c2ccccc2OC)cc1 (configuration not stated)	–	–	–	87
C[C@H](NC(=O)C[C@@H]1CC[C@H](NC(=O)C2CC2)[C@H](CO)O1)c1ccccc1	·	–	·	–
CCn1ccc(=N)cc1	–	–	–	112.8
COC(=O)c1cc(Br)c(=O)n(CCN2CCOCC2)c1	–	–	–	104.3
C[C@H]1CN([C@@H](C)CO)C(=O)c2cccc(NS(=O)(=O)c3cn(C)cn3)c2O[C@H]1CN(C)C(=O)NC1CCCCC1	·	–	–	–
CCC(C)(NC(=O)c1ccc(=O)[nH]c1)C(=O)NC1CCCC1 (configuration not stated)	·	–	–	92
C[C@@H]1CN([C@H](C)CO)C(=O)c2cc(NS(=O)(=O)c3cn(C)cn3)ccc2O[C@@H](C)CCCCO[C@H]1CN(C)Cc1ccncc1	·	–	–	·
C[C@@H]1CN([C@@H](C)CO)C(=O)c2cc(NS(=O)(=O)c3ccc(F)cc3)ccc2O[C@@H](C)CCCCO[C@H]1CN(C)C	·	–	–	–
CO[C@@H]1CN(C)C(=O)c2ccc(NC(=O)c3ccc(F)cc3)cc2OC[C@@H](C)N(C)C[C@@H]1C	·	–	·	–
COc1ccc(S(=O)(=O)N(C)C[C@H]2Oc3ccc(NS(=O)(=O)c4cn(C)cn4)cc3CC(=O)N([C@H](C)CO)C[C@@H]2C)cc1	·	–	–	–
C[C@@H]1CCCCO[C@@H](CN(C)S(=O)(=O)c2cn(C)cn2)[C@H](C)CN([C@H](C)CO)C(=O)c2cc(NC(=O)CCC(F)(F)F)ccc2O1	·	–	–	–
CN(O)/C=c1/ccc2c(n1)C(=O)C=CC=2	–	–	–	93
O=C(Nc1ncnc2sc3c(c12)CCCCC3)c1ccco1	·	·	–	128
C[C@@H]1CCCCO[C@H](CN(C)Cc2ccc(C(F)(F)F)cc2)[C@H](C)CN([C@@H](C)CO)C(=O)c2cc(NC(=O)c3ccncc3)ccc2O1	·	–	–	76
Cc1c(Cc2ccccc2)c(=O)oc2cc(O)ccc12	–	–	·	·
C[C@@H]1CN([C@@H](C)CO)C(=O)c2cc(NC(=O)c3ccncc3)ccc2O[C@@H]1CN(C)C(=O)Nc1ccc2c(c1)OCO2	·	–	–	–
SMILES	NSD2 HMT inh	PglD DTNB	miR122 inh	Statin myotox sup
O=C(O)COc1ccc(/C=N/n2c(COc3ccccc3)nc3ccccc3c2=O)cc1	–	·	·	·
CC=Cc1ccc2n(c1=O)C[C@H]1[C@H](CO)[C@@H](C(=O)NC3CCC3)N(S(C)(=O)=O)[C@@H]21 (mixture of isomers)	·	–	–	–
CC1CN/C(=C\C(=O)c2ccc(Cl)cc2)C(=O)N1 (configuration not stated)	–	–	–	88
CNC(=O)CC(=O)Nc1ccccc1C(=O)O	–	–	–	105
Nc1ccc2c(S(=O)(=O)O)cccc2c1S(=O)(=O)O	–	–	–	102.3
COC(=O)NNC(=O)COc1ccc(Cl)cc1	–	–	–	94
O=C(NNC(=O)c1cnccc1C(F)(F)F)c1cccc(Cl)c1	–	–	–	–
CCOc1ccc(NCc2cccn2-c2nnc(N3CCC(C(=O)NCCCN4C(C)CCCC4C)CC3)s2)cc1 (configuration not stated)	–	–	–	102
C[C@H](NC(=O)C[C@H]1CC[C@H](NC(=O)C2CC2)[C@@H](CO)O1)c1ccccc1	·	–	·	–
CO[C@@H]1CN(C)C(=O)c2cc(NC(=O)C3CC3)ccc2OC[C@H](C)N(C(=O)c2ccccc2)C[C@@H]1C	·	–	·	–
C[C@@H]1CN([C@H](C)CO)C(=O)c2cccc(NC(=O)C3CCOCC3)c2O[C@@H]1CN(C)Cc1ccc(C(=O)Nc2ccccc2N)cc1	·	–	–	110
CC1=C(C(=O)Nc2ccccc2C)C(c2ccc(C)o2)N2C(=O)CSC2=N1 (configuration not stated)	·	–	–	78
COc1ccc(C)cc1S(=O)(=O)Nc1cc(Cl)ccc1Cl	–	–	215	–
COc1cc2c3c(c1)C1(C(=O)N3C(C)(C)C=C2C)C(C#N)=C(N)Oc2cc(C)oc(=O)c21 (configuration not stated)	–	–	–	114
CC[n+]1ccccc1/C=C/c1ccc(N(C)C)cc1	–	–	–	·
O=[N+]([O-])c1ccc(N/N=C/c2cccc(O)c2O)cc1	–	–	·	92.1
COCc1cn(CC[C@@H]2CC[C@H](NC(=O)Cc3cccnc3)[C@H](CO)O2)nn1	·	–	·	–
CN(Cc1ccccc1)S(=O)(=O)c1ccc2[nH]c(=O)oc2c1	·	–	–	–
CN1CCN(C2=C(NS(=O)(=O)c3cccs3)C(=O)c3ccccc3C2=O)CC1	–	–	–	·
Nc1nonc1C(=O)N/N=C/c1ccc(-c2cccc([N+](=O)[O-])c2)o1	–	–	–	176
O=C(N[C@H]1CC[C@@H](CCNC(=O)C2CCOCC2)O[C@@H]1CO)c1ccncc1	·	–	·	–
COc1ccc2cc(C(=O)NCCO)sc(=O)c2c1OC	–	–	–	–
C[C@H]1CN([C@@H](C)CO)C(=O)Cc2cc(NS(=O)(=O)c3ccc(F)cc3)ccc2O[C@H]1CN(C)Cc1ccc(C(=O)Nc2ccccc2N)cc1	·	–	114[16.7 µM]	–
C[C@H](CO)N1C[C@H](C)[C@@H](CN(C)Cc2ccc(C(F)(F)F)cc2)Oc2ccc(NC(=O)Cc3ccccc3)cc2CC1=O	·	–	–	116
CCOC(=O)c1c(N)n(CCOC(=O)c2cccs2)c2nc3ccccc3nc12	·	–	·	–
SMILES	NSD2 HMT inh	PglD DTNB	miR122 inh	Statin myotox sup
CC1=CC(=O)C=C(C)C1=NOC(=O)/C=C\c1ccccc1	–	·	·	·
O=C(c1ccc(C(F)(F)F)cc1)C1CCCN(C(=O)CCN2CCCO2)C1 (configuration not stated)	–	–	–	67
Fc1ccc(C[n+]2csc3ccccc32)cc1	–	–	–	74
CC1=CC(C)(C)N2C(=O)C3(C(C#N)=C(N)Oc4cc(C)oc(=O)c43)c3cc(C)cc1c32 (configuration not stated)	–	–	–	·
Nc1cccc2c1C(=O)N(C(=O)c1cccc(S(=O)(=O)N3CCCC3)c1)C2=O	–	–	–	138
O=C(O)C[C@@H]1C[C@H]2c3cc(NC(=O)c4ccc5c(c4)OCO5)ccc3O[C@H]2[C@@H](CO)O1	·	–	–	–
Nc1cccc2cc(S(=O)(=O)O)ccc12	129	–	–	–
O=C(Cn1cnc2c(cnn2-c2ccccc2)c1=O)c1ccc(Cl)cc1	·	–	–	143.3
